These results are taken from PubChem BioAssay AID1159580 (chemical genetic matrix, 2015).

Hit rate of the full screen: of about 5,500 compounds, about 2,000 (36%) were called active. Not shown: some 18% with an inconclusive outcome. The list shows a part of the results. Values without a mark were called inactive. No stated cut-off is given here; in the data, active means normalized growth mostly below about 0.91 (no sharp cut-off); inconclusive means no clear call, values can overlap the other calls; inactive means mostly above about 0.92.

This test in a line: chemical genetic growth profiling, strain panel (AID 1159580).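 Further: tested at 20 µM; growth read once vehicle control cultures reached saturation at 30 °C; 1 = growth at the plate median or of vehicle wells; lower values mean less growth of the strain.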 As to conditions: growth OD.
The mark [1] stands for this setting: S. cerevisiae deletion strains, locus YHR030C, strain SLT2, active compounds read low.
[2] abbreviates: S. cerevisiae deletion strains, locus YAL013W, strain DEP1, active compounds read low.
Setting [3] is: S. cerevisiae deletion strains, locus YBR229C, strain ROT2, active compounds read low.
Setting [4] is: S. cerevisiae deletion strains, locus YDL101C, strain DUN1, active compounds read low.
Setting [5] is: S. cerevisiae deletion strains, locus YDL134C, strain PPH21, active compounds read low.
Setting [6] is: S. cerevisiae deletion strains, locus YDR150W, strain NUM1, active compounds read low.
The mark [7] stands for this setting: S. cerevisiae deletion strains, locus YEL061C, strain CIN8, active compounds read low.
Where [8] appears, read: S. cerevisiae deletion strains, locus YGR078C, strain PAC10, active compounds read low.
The mark [9] stands for this setting: S. cerevisiae deletion strains, locus YGR229C, strain SMI1, active compounds read low.
Where [10] appears, read: S. cerevisiae deletion strains, locus YHR087W, strain rtc3, active compounds read low.
Where [11] appears, read: S. cerevisiae deletion strains, locus YJL187C, strain SWE1, active compounds read low.
Where [12] appears, read: S. cerevisiae deletion strains, locus YJR043C, strain POL32, active compounds read low.
[13] abbreviates: S. cerevisiae deletion strains, locus YJR075W, strain HOC1, active compounds read low.
[14] abbreviates: S. cerevisiae deletion strains, locus YKL190W, strain CNB1, active compounds read low.
Setting [15] is: S. cerevisiae deletion strains, locus YLR039C, strain RIC1, active compounds read low.
[16] abbreviates: S. cerevisiae deletion strains, locus YLR058C, strain SHM2 (second series), active compounds read low.
The mark [17] stands for this setting: S. cerevisiae deletion strains, locus YLR085C, strain ARP6, active compounds read low.
The mark [18] stands for this setting: S. cerevisiae deletion strains, locus YLR262C, strain YPT6, active compounds read low.
Setting [19] is: S. cerevisiae deletion strains, locus YML094W, strain GIM5, active compounds read low.
The mark [20] stands for this setting: S. cerevisiae deletion strains, locus YMR219W, strain ESC1, active compounds read low.
Where [21] appears, read: S. cerevisiae deletion strains, locus YMR263W, strain SAP30, active compounds read low.
Where [22] appears, read: S. cerevisiae deletion strains, locus YNL153C, strain GIM3, active compounds read low.
Setting [23] is: S. cerevisiae deletion strains, locus YNL298W, strain CLA4 (second series), active compounds read low.
Setting [24] is: S. cerevisiae deletion strains, locus YNL322C, strain KRE1, active compounds read low.
[25] abbreviates: S. cerevisiae deletion strains, locus YNR030W, strain Alg12, active compounds read low.
Where [26] appears, read: S. cerevisiae deletion strains, locus YPL055C, strain LGE1, active compounds read low.
[27] abbreviates: S. cerevisiae deletion strains, locus YPL241C, strain CIN2, active compounds read low.
The mark [28] stands for this setting: S. cerevisiae deletion strains, locus YPR135W, strain CTF4, active compounds read low.
The mark [29] stands for this setting: S. cerevisiae strains, strain wild type, active compounds read low.

On to `CN(C(=O)C(Cl)Cl)c1ccc(OC(=O)c2ccco2)cc1`, for which the normalized growth is, setting by setting: under setting [1], 0.959; (S. cerevisiae deletion strains, locus YHR079C, strain IRE1, active compounds read low) 0.98; (S. cerevisiae deletion strains, locus YJL095W, strain BCK1, active compounds read low) 0.973; (S. cerevisiae deletion strains, locus YJR066W, strain TOR1, active compounds read low) 0.915; (S. cerevisiae deletion strains, locus YLR113W, strain HOG1, active compounds read low) 1.05; (S. cerevisiae deletion strains, locus YNL183C, strain NPR1, active compounds read low) 0.96. For the same compound, the normalized growth is 0.975 (S. cerevisiae deletion strains, locus YOR231W, strain MKK1, active compounds read low) and 1 (S. cerevisiae deletion strains, locus YPL256C, strain CLN2, active compounds read low).
Take `CC(C)S(=O)(=O)c1csc(C(N)=O)c1Cl`: the normalized growth runs as follows: under setting [2], 1.01; under setting [3], 1.02; (S. cerevisiae deletion strains, locus YCL061C, strain MRC1, active compounds read low) 1.02; under setting [4], 0.989; under setting [5], 1.01; under setting [6], 0.958. Further, the normalized growth by setting is: under setting [7], 1.04; under setting [8], 1; under setting [9], 1; under setting [1], 1.09; under setting [10], 1; under setting [11], 0.983. For the same compound, the normalized growth was 1.01 under setting [12]; 1.01 under setting [13]; 1.01 under setting [14]; 1.05 under setting [15]; 1.01 under setting [16]; 1.02 under setting [17]. The normalized growth under setting [18] is 1.05; the normalized growth under setting [19] was 0.996; the normalized growth under setting [20] is 1.01; the normalized growth under setting [21] was 0.996; the normalized growth (S. cerevisiae deletion strains, locus YMR307W, strain GAS1, active compounds read low) is 1.01; the normalized growth under setting [22] is 1. Besides, the normalized growth is 1.04 under setting [23]; 1.01 under setting [24]; 1.03 under setting [25]; 0.954 under setting [26]; 0.991 under setting [27]; 1.07 under setting [28]. Under setting [29], the normalized growth is 1.02.
For `COC(=O)c1scc(S(=O)(=O)C(C)C)c1N/N=C(/C#N)C(=O)c1ccccc1`, the normalized growth was 0.965 under setting [2]; 0.974 under setting [3]; 0.986 under setting [4]; 0.974 under setting [5]; 0.973 under setting [6]; 0.965 under setting [7]. Besides, the normalized growth under setting [8] is 0.969; the normalized growth under setting [9] is 0.971; the normalized growth under setting [1] is 0.929; the normalized growth under setting [10] is 0.927; the normalized growth under setting [11] is 1.03; the normalized growth under setting [12] was 0.995. The normalized growth is, setting by setting: under setting [13], 0.961; under setting [14], 0.976; under setting [15], 0.902; under setting [16], 0.954; under setting [17], 1.06; under setting [18], 0.839. Moreover, the normalized growth under setting [19] was 1.04; the normalized growth under setting [20] was 0.95; the normalized growth under setting [21] was 0.905; the normalized growth under setting [22] is 0.998; the normalized growth under setting [23] was 0.983; the normalized growth under setting [24] is 0.942 (active). In addition, the normalized growth reads like this: under setting [25], 1.01; (S. cerevisiae deletion strains, locus YOL006C, strain TOP1, active compounds read low) 0.923; under setting [26], 0.885; under setting [27], 1.02; under setting [28], 0.928; under setting [29], 0.967.
